Our source for the activity change, negative = inhibition values is PubChem BioAssay AID1466 (National Center for Advancing Translational Sciences (NCATS), 2008).

Hit rate of the full screen: of about 200,000 compounds, about 10 (0.005%) were called active. Not shown: some 8% with an inconclusive outcome. Calls come from the whole dose curve; as a rule, active = well fitted inhibition curve with a large enough effect; inconclusive = small, poorly fitted or top-dose-only effect, or effect the other way, or another doubt; inactive = no such curve, though single readings can be large or run the other way. Only a sample is shown.

For the experiment, the target named is Lysosomal alpha-glucosidase (Homo sapiens) (UniProt P10253). As to the kind of experiment: qHTS Assay for Inhibitors of Human alpha-Glucosidase as a Potential Chaperone Treatment of Pompe Disease.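 Note: plate controls were uninhibited enzyme wells for no effect and no-enzyme background for full effect.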 As to conditions: purified human GAA, 4-MU-alpha-glucoside fluorescence; series mostly up to 76.9 µM. In short, it runs like this:
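Read-out is 4-methylumbelliferone fluorescence (Ex 365/Em 440 nm) after NaOH/glycine stop at pH 10. Enzyme 4 nM, substrate 400 uM, pH 5.0 citrate buffer, 20 min room temperature; AC50 from Hill-equation concentration-response.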
As for `O=C(/C=C/c1ccccc1[N+](=O)[O-])OC1CCCCC1=O` (stereo unspecified), the activity change, negative = inhibition entry was “inactive”.

For `CCOc1ccc(C(CC(=O)O)n2cnnn2)cc1OC` (stereo unspecified), the activity change, negative = inhibition entry is “inactive”.

Regarding `Cc1cc(=O)[nH]c(S)c1C#N`, the activity change, negative = inhibition was 1.79% [at 15.4 µM] (inactive).

Consider `Cc1c(Cl)cccc1NC(=S)N(Cc1ccccc1)Cc1cccnc1`, for which the activity change, negative = inhibition result was “inactive”.

For the compound `C=C(C)CNC(=S)Nc1ccc(S(=O)(=O)Nc2cnc3ccccc3n2)cc1`, the activity change, negative = inhibition entry is “inactive”.

As to `N/C(=N\OC(=O)Cc1ccc([N+](=O)[O-])cc1)c1ccccn1`, the activity change, negative = inhibition entry was “inactive”.

Turning to `COc1cccc(OC)c1CN(C)C(=O)c1cnccc1C(F)(F)F`, the activity change, negative = inhibition was -1.85% [at 15.4 µM] (inactive).

For `CCS(=O)(=O)C1=NSC2=NC(=O)/C(=C\c3cc(C)n(-c4cccc(OC)c4)c3C)C(=N)N21`, the activity change, negative = inhibition result was “inactive”.

Consider `CC1CC(=O)Nc2ccccc2N1S(=O)(=O)c1cccs1` (stereo unspecified), for which the activity change, negative = inhibition entry was “inactive”.

Regarding `Cc1nc(N2CCCCC2)sc1C=O`, the activity change, negative = inhibition entry was “inactive”.

Regarding `Cc1cc(C)nc(NC(=O)/C=C/c2ccc(Cl)cc2)n1`, the activity change, negative = inhibition entry was “inactive”.

In the case of `COc1ccc(N2C(=O)C3C(C2=O)C(C(=O)c2ccccc2)N2CCCC32)cc1` (stereo unspecified), the activity change, negative = inhibition was -6.45% [at 15.4 µM] (inactive).

`Cc1ccc(OC(=O)c2c(C)nn(-c3ccccc3)c2C)cc1`: the activity change, negative = inhibition entry was “inactive”.

For the compound `NS(=O)(=O)c1ccc(NC(=O)COC(=O)CCc2c[nH]c3ccccc23)cc1`, the activity change, negative = inhibition entry is “inactive”.

In the case of `COc1ccc(CN(Cc2ccc(OC)cc2)C(=O)c2cccs2)cc1`, the activity change, negative = inhibition result is “inactive”.

On to `CCC(=O)N(Cc1cc2ccccc2[nH]c1=O)c1ccc(OC)cc1`, for which the activity change, negative = inhibition entry is “inactive”.

As for `O=C(Nc1cccnc1)c1cccc(S(=O)(=O)N2CCCC2)c1`, the activity change, negative = inhibition entry was “inactive”.

For `CCOC(=O)NNc1cc(C(F)(F)F)ccn1`, the activity change, negative = inhibition is -7.1% [at 15.4 µM] (inactive).

Regarding `CN(C)c1ccc(/C=C/C(=O)c2ccc(O)cc2)cc1[N+](=O)[O-]`, the activity change, negative = inhibition entry was “inactive”.

As for `COC(=O)c1noc(C)c1-c1ccnn1C(=O)c1ccc(Cl)cc1`, the activity change, negative = inhibition entry is “inactive”.

As for `CN(CCC1CCOCC1)Cc1cn[nH]c1-c1ccc(-c2ccccc2)cc1`, the activity change, negative = inhibition result is “inactive”.

Take `CCOC(=O)C1CCN(c2ncnc3c2c(-c2ccccc2)cn3-c2ccc(C)cc2)CC1`: the activity change, negative = inhibition result is “inactive”.

Regarding `CCOC(=O)c1sc(NC(=O)CSc2nc(O)c(Cc3ccccc3)c(=O)[nH]2)nc1C`, the activity change, negative = inhibition result is “inactive”.

For `Cc1cc(=O)oc2c(C(=O)c3ccccc3)c(OCC(N)=O)ccc12`, the activity change, negative = inhibition entry was “inactive”.

For the compound `Cc1cc(C)cc(OCC(=O)O/N=C(\N)Cc2ccc([N+](=O)[O-])cc2)c1`, the activity change, negative = inhibition entry is “inactive”.

For `COC(=O)c1cc(NC(=O)c2ccco2)ccc1N1CCOCC1`, the activity change, negative = inhibition result was “inactive”.

Regarding `CCc1ccc(NC(=O)N2CCN(c3ccccc3)CC2)cc1`, the activity change, negative = inhibition entry was “inactive”.

Take `C=CCN(c1ccccc1C(=O)NCC(=O)OCC)S(=O)(=O)c1ccc(C)cc1`: the activity change, negative = inhibition result was “inactive”.

Regarding `CNC(=O)COC(=O)c1cc(-c2ccc(OC)cc2)nc2ccccc12`, the activity change, negative = inhibition entry is “inactive”.

For the compound `COCCCNC(=S)NCCNc1nc2cc(C)c(C)cc2cc1C#N`, the activity change, negative = inhibition entry is “inactive”.

For the compound `C/[N+]([O-])=C\c1ccc([N+](=O)[O-])o1`, the activity change, negative = inhibition result is “inactive”.

Take `COc1ccc(O)c(C(=O)c2cnc3c(c2)c(-c2ccc(F)cc2)c(C#N)c(=O)n3C)c1`: the activity change, negative = inhibition entry is “inactive”.

As for `CN(C)S(=O)(=O)c1ccc(NC(=O)COC(=O)Cn2[nH]c(=O)c3ccccc3c2=O)cc1`, the activity change, negative = inhibition result was “inactive”.

With `Cc1ccc(CN(Cc2cccnc2)C(=S)Nc2cc(Cl)ccc2C)cc1`, the activity change, negative = inhibition result was “inactive”.

With `Cc1ccccc1NCC(=O)N/N=C\c1ccc([N+](=O)[O-])s1`, the activity change, negative = inhibition result is “inactive”.

As for `COc1cccc(NC(=O)C(Sc2nnnn2C)c2ccccc2)c1` (stereo unspecified), the activity change, negative = inhibition result is “inactive”.

For `Cc1cc(C(=O)N/N=C\C(Br)=C\c2ccccc2)c(C)o1`, the activity change, negative = inhibition result was “inactive”.

Take `COc1ccc(NC(=O)CSc2ncnc3[nH]ncc23)cc1`: the activity change, negative = inhibition is 5.07% [at 15.4 µM] (inactive).

For `COc1cc(C(F)(F)F)c(C(=O)N(C)c2ccc(Cl)cc2)cn1`, the activity change, negative = inhibition entry was “inactive”.

Consider `O=C(CP(=O)(c1ccccc1)c1ccccc1)N1CCOCC1`, for which the activity change, negative = inhibition entry is “inactive”.

For the compound `S=C(Nc1ccc(Br)cc1Cl)NC1CCN(Cc2ccccc2)CC1`, the activity change, negative = inhibition result was “inactive”.

For the compound `CC(NC(=S)Nc1ccc(OC(F)F)cc1)c1ccc(F)cc1` (stereo unspecified), the activity change, negative = inhibition result was “inactive”.

As to `CS(=O)(=O)c1ccc2nc(NC(=O)c3ccc(N4CCCC4=O)cc3)sc2c1`, the activity change, negative = inhibition entry was “inactive”.

In the case of `CCOCCCNC(=O)C(NC(=O)c1ccccc1O)c1ccccc1` (stereo unspecified), the activity change, negative = inhibition entry is “inactive”.

In the case of `O=C(C1CCN(S(=O)(=O)c2ccc(Br)s2)CC1)N1CCN(C2CCCCC2)CC1`, the activity change, negative = inhibition entry was “inactive”.

For `Cc1cc(-c2nc(C)c(-c3nnc(SCC(=O)Nc4ccccc4)n3C)s2)no1`, the activity change, negative = inhibition is 3.88% [at 15.4 µM] (inactive).

`CNc1ccc([N+](=O)[O-])cc1C(=O)O`: the activity change, negative = inhibition entry is “inactive”.

As for `CSCC[C@H](NC(=O)NC1CCCC1)C(=O)O`, the activity change, negative = inhibition was -5.49% [at 15.4 µM] (inactive).

With `Cc1ccc(-c2cc(C(=O)NN)n[nH]2)o1`, the activity change, negative = inhibition entry is “inactive”.

Turning to `Cc1cccc(C)c1NC(=O)C1CCCN1C(=O)OC(C)(C)C` (stereo unspecified), the activity change, negative = inhibition result was “inactive”.

Turning to `Cc1ccc(/C=N/NC(=O)CSc2ccccn2)o1`, the activity change, negative = inhibition was 0.179% [at 15.4 µM] (inactive).

Turning to `CCCCCCCCCCCCC(NC(C)=O)(C(=O)OCC)C(=O)OCC`, the activity change, negative = inhibition result was “inactive”.

Turning to `O=C(NCC1CCCO1)c1cc(-c2ccccc2)nc2ccccc12` (stereo unspecified), the activity change, negative = inhibition is -10.8% [at 15.4 µM] (inactive).

As to `FC(F)(F)c1cccc(-c2nc(COc3ccc(Cl)cc3Cl)no2)c1`, the activity change, negative = inhibition result is “inactive”.

On to `COc1ccc(N2CCN(C(=O)CNS(=O)(=O)c3ccc(C)c(C)c3)CC2)cc1`, for which the activity change, negative = inhibition result was “inactive”.

On to `C/C(=N\Nc1ncc(Cl)cc1Cl)c1cccs1`, for which the activity change, negative = inhibition result is “inactive”.

With `Cc1onc(C(=O)NN)c1C(=O)N1CCN(C(c2ccccc2)c2ccccc2)CC1`, the activity change, negative = inhibition entry was “inactive”.

Take `CCOc1ccc2sc(NS(=O)(=O)c3ccc(N)cc3)nc2c1`: the activity change, negative = inhibition result is “inactive”.

For the compound `CCn1c(SCc2ccccc2)nc2c(c1=O)SCC2`, the activity change, negative = inhibition entry is “inactive”.

For the compound `Nc1ccccc1Sc1cc(Cl)nnc1Cl`, the activity change, negative = inhibition entry is “inactive”.

For `Cc1cccc(CSc2nc3c(c(=O)n2C)SCC3)c1`, the activity change, negative = inhibition result was “inactive”.
